Here are results for nine molecules from PubChem BioAssay (NCI).

About 83,000 compounds went through this panel and 20% of them were active in at least one assay; those are over-represented in the sample as a whole.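 The endpoint reported here, percent growth, reads 100 for growth as untreated, 0 for no net growth and -100 for all cells dead.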 Unmarked numbers belong to inactive results. Calls of active or inactive are those of the source. The calls were made as follows: active = growth percent below 10; inactive = the rest.

Some test systems named below: SK-MEL-2 melanoma; EKVX NSCLC; SN12C renal; UO-31 renal; TK-10 renal; A498 renal; CCRF-CEM leukemia; MOLT-4 leukemia; SR leukemia; RPMI-8226 leukemia; OVCAR-8 ovarian; OVCAR-5 ovarian; OVCAR-4 ovarian; SK-OV-3 ovarian; IGROV1 ovarian; OVCAR-3 ovarian; HS 578T breast; NCI/ADR-RES ovarian.
What all share (experiment): NCI-60 one-dose screen, 48 h (100 = growth as untreated, 0 = no growth, -100 = all killed)
What all share (details): 10 µM unless noted

For `Cc1nccc2c3ccc(OCc4cn(Cc5ccc(Br)cc5)nn4)cc3n(CCCc3ccccc3)c12`, the growth was 80.7% in the test with SK-MEL-2 melanoma; 85.5% with EKVX NSCLC; 92.1% in the test with SN12C renal; 71.2% with UO-31 renal; 101% in the test on TK-10 renal; 91% in the test on A498 renal. In addition, the growth in the test with CCRF-CEM leukemia was 83.1%; with MOLT-4 leukemia, 90.8%; in the test on SR leukemia it was 77.8%; in the test with RPMI-8226 leukemia, 72.9%; with OVCAR-8 ovarian it was 60.8%; with OVCAR-5 ovarian, 106%. The growth was 50.9% with OVCAR-4 ovarian; 81.6% with SK-OV-3 ovarian; 77.4% in the test on IGROV1 ovarian; 82.1% with OVCAR-3 ovarian; 66.9% with HS 578T breast; 78.8% with NCI/ADR-RES ovarian.

For `Cc1nccc2c3ccc(OCc4cn(-c5ccc(Br)cc5)nn4)cc3n(CCCc3ccccc3)c12`, the growth with SK-MEL-2 melanoma is 107%; in the test with EKVX NSCLC, 68.9%; in the test on SN12C renal it was 66.9%; in the test on UO-31 renal it was -73.5% (active); in the test with TK-10 renal it was 34.1%; with A498 renal it was 110%. The growth was 15% with CCRF-CEM leukemia; 41.2% in the test with MOLT-4 leukemia; -29.8% (active) in the test on SR leukemia; 8.43% (active) in the test with RPMI-8226 leukemia; 2.18% (active) in the test on OVCAR-8 ovarian; 49.6% with OVCAR-5 ovarian. In addition, the growth with OVCAR-4 ovarian is 63.2%; in the test on SK-OV-3 ovarian it was 90%; with IGROV1 ovarian it was 60.4%; in the test on OVCAR-3 ovarian it was 104%; in the test with HS 578T breast, -6.57% (active); with NCI/ADR-RES ovarian, -36.1% (active).

Regarding `CCN(CC)CCNCC(O)Cc1ccc(OC)cc1` (centres undefined), the growth with SK-MEL-2 melanoma was 96.4%; with EKVX NSCLC, 105%; in the test on SN12C renal it was 98.8%; in the test on UO-31 renal, 82.6%; with TK-10 renal, 88%; in the test with A498 renal, 109%. Moreover, the growth in the test with CCRF-CEM leukemia is 83.9%; in the test on MOLT-4 leukemia, 73.4%; in the test on SR leukemia it was 88.2%; in the test with RPMI-8226 leukemia it was 98.1%; with OVCAR-8 ovarian, 89.9%; with OVCAR-5 ovarian, 113%. The growth in the test with OVCAR-4 ovarian is 120%; in the test with SK-OV-3 ovarian it was 92.3%; in the test on IGROV1 ovarian it was 111%; in the test on OVCAR-3 ovarian, 108%; in the test on HS 578T breast, 95.8%; in the test on NCI/ADR-RES ovarian, 107%.

As for `CC(C)CNCC(O)COc1ccc(C(C)(C)c2ccc(OCC(O)CNCC(C)C)cc2)cc1` (centres undefined), the growth in the test with SK-MEL-2 melanoma was -6.06% (active); with EKVX NSCLC, 69.4%; in the test on SN12C renal it was 67.5%; in the test with UO-31 renal it was -32.2% (active); in the test with TK-10 renal it was 66.6%; in the test on A498 renal, 59.8%. Besides, the growth with CCRF-CEM leukemia is 0.812% (active); with MOLT-4 leukemia, -35.8% (active); in the test with SR leukemia, -38.7% (active); in the test on RPMI-8226 leukemia it was -9.88% (active); with OVCAR-8 ovarian it was 53.4%; with OVCAR-5 ovarian, 80.8%. In addition, the growth with OVCAR-4 ovarian was 81%; with SK-OV-3 ovarian it was 86.9%; in the test on IGROV1 ovarian, 47.4%; with OVCAR-3 ovarian, 44.5%; in the test with HS 578T breast it was 65.4%; with NCI/ADR-RES ovarian, 86.7%.

Turning to `Cc1c(F)cccc1NC(=O)c1sc2nc3c(cc2c1N)CCCCC3`, the growth with SK-MEL-2 melanoma is 40.7%; in the test with EKVX NSCLC, 64.7%; in the test on SN12C renal, 84.6%; in the test with UO-31 renal, 72.7%; with TK-10 renal it was 85.3%; with A498 renal, 33.7%. Moreover, the growth is 23.6% in the test with CCRF-CEM leukemia; 30.7% with MOLT-4 leukemia; 16.8% in the test with SR leukemia; 35.3% in the test on RPMI-8226 leukemia; 80.3% with OVCAR-8 ovarian; 90.1% with OVCAR-5 ovarian. In addition, the growth with OVCAR-4 ovarian was 75.6%; in the test on SK-OV-3 ovarian, 66.2%; with IGROV1 ovarian it was 53.7%; in the test with HS 578T breast it was 54.3%; in the test with NCI/ADR-RES ovarian, 43.9%.

On to `C#CC(=O)/C=C/CCCCCCC#CC(=O)CCC(=O)C#CCCCCCC/C=C/C(=O)C#C`, for which the growth in the test with SK-MEL-2 melanoma was 82.1%; in the test with EKVX NSCLC it was 25.4%; with SN12C renal, -24.5% (active); in the test with UO-31 renal it was -90.7% (active); with TK-10 renal, 32.5%; in the test with A498 renal it was 93.4%. Moreover, the growth in the test on CCRF-CEM leukemia is -45.5% (active); with MOLT-4 leukemia, -32.2% (active); with SR leukemia, -34.8% (active); in the test on RPMI-8226 leukemia, -31.6% (active); with OVCAR-8 ovarian, 8.53% (active); in the test on OVCAR-5 ovarian it was 57.7%. Moreover, the growth is 23.5% in the test with OVCAR-4 ovarian; 91.8% in the test on SK-OV-3 ovarian; -39.5% (active) in the test on IGROV1 ovarian; 47% in the test with HS 578T breast; 11% with NCI/ADR-RES ovarian.

On to `CC1(C)CC(=O)C2=C(C1)OC1=C(C(=O)CC(C)(C)C1)C2c1ccc(OCc2cn(-c3ccc(F)cc3F)nn2)cc1`, for which the growth is 93.8% in the test with SK-MEL-2 melanoma; 99.4% in the test with EKVX NSCLC; 99.4% with SN12C renal; 89.6% with UO-31 renal; 109% with TK-10 renal; 46.9% in the test with A498 renal. The growth was 84.9% in the test on CCRF-CEM leukemia; 77.2% in the test on MOLT-4 leukemia; 58.6% with SR leukemia; 95.3% in the test on OVCAR-8 ovarian; 124% in the test on OVCAR-5 ovarian; 94.4% in the test with OVCAR-4 ovarian. For the same molecule, the growth with SK-OV-3 ovarian is 100%; with IGROV1 ovarian, 102%; in the test on OVCAR-3 ovarian, 95.3%; with HS 578T breast it was 96.2%; in the test with NCI/ADR-RES ovarian it was 94%.

As for `O=C(O)c1ccc(-n2cc(/C=N/Nc3ccc(F)cc3)c(-c3cccc(C(F)(F)F)c3)n2)cc1`, the growth in the test on SK-MEL-2 melanoma is 70.1%; with EKVX NSCLC, 70.8%; in the test on SN12C renal, 86.9%; in the test with UO-31 renal, 45.6%; in the test on TK-10 renal, 91.9%; in the test on A498 renal, 69%. In addition, the growth is 33.7% with CCRF-CEM leukemia; 36.5% in the test on MOLT-4 leukemia; 87% with SR leukemia; 47.2% in the test on RPMI-8226 leukemia; 78.4% in the test with OVCAR-8 ovarian; 78.2% in the test on OVCAR-5 ovarian. Further, the growth with OVCAR-4 ovarian was 92.4%; in the test with SK-OV-3 ovarian, 94.6%; in the test on IGROV1 ovarian, 74.8%; in the test with OVCAR-3 ovarian, 70.8%; in the test with HS 578T breast, 89.2%; with NCI/ADR-RES ovarian, 65.2%.

For the molecule `C=C1C(=O)O[C@H]2[C@H]1CC/C(COC(=O)CCCC(=O)OC/C1=C/CC[C@@]3(C)O[C@H]3[C@H]3OC(=O)C(=C)[C@@H]3CC1)=C\CC[C@@]1(C)O[C@@H]21`, the growth in the test with SK-MEL-2 melanoma is 19.5%; in the test with EKVX NSCLC, 51.1%; with SN12C renal, 15.1%; in the test with UO-31 renal, 13.6%; with TK-10 renal, 7.23% (active); with A498 renal, 62.6%. Moreover, the growth with CCRF-CEM leukemia was -11.7% (active); in the test with MOLT-4 leukemia, -19.1% (active); with SR leukemia it was 0.324% (active); in the test on RPMI-8226 leukemia it was -9.1% (active); in the test on OVCAR-8 ovarian, -9.93% (active); in the test with OVCAR-5 ovarian, 2.2% (active). The growth with OVCAR-4 ovarian is 49.2%; in the test on SK-OV-3 ovarian, 74.5%; with IGROV1 ovarian, 13.4%; in the test on OVCAR-3 ovarian it was -46.6% (active); in the test with HS 578T breast, 47.1%; in the test on NCI/ADR-RES ovarian it was 83.1%.
